Laboratory results: PubChem BioAssay (NCI)
About 83,000 compounds went through this panel and 20% of them were active in at least one assay; those are over-represented in the sample as a whole.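 Cell lines were cultured in 96-well plates, exposed to a single compound concentration, and assessed for percent growth 48 hours later.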 Active and inactive are the calls of the source. Rule for the calls: active = growth percent below 10; inactive = the rest.

Experiments:
Experiment in all cases: NCI-60 one-dose screen, 48 h (100 = growth as untreated, 0 = no growth, -100 = all killed)
Conditions in all cases: 10 µM unless noted
[1] = tested on: NCI-H23 lung
[2] = tested on: NCI-H226 lung
[3] = tested on: NCI-H322M lung
[4] = tested on: HOP-62 NSCLC
[5] = tested on: NCI-H460 lung
[6] = tested on: NCI-H522 lung
[7] = tested on: A549/ATCC NSCLC
[8] = tested on: 786-0 renal
[9] = tested on: COLO 205 colon
[10] = tested on: DU-145 prostate
[11] = tested on: MALME-3M melanoma
[12] = tested on: MDA-MB-231 breast
[13] = tested on: RXF 393 renal
[14] = tested on: SF-268 CNS
[15] = tested on: SF-295 CNS
[16] = tested on: SF-539 CNS
[17] = tested on: UACC-257 melanoma
[18] = tested on: M14 melanoma
[19] = tested on: K-562 leukemia

Measured: growth

O=S1(=O)NCCN1CCNc1nccc(-c2c(-c3cccc(O)c3)nc3sccn23)n1
active: [11] 4.99%
inactive: [1] 104% | [2] 105% | [3] 115% | [4] 115% | [5] 107% | [6] 87.2% | [7] 106% | [8] 126% | [9] 42.4% | [10] 106% | [12] 86.8% | [13] 111% | [14] 116% | [15] 93.2% | [16] 109% | [17] 59.7% | [18] 20.8%

COc1cc(CN(c2ccc(C)cc2)C2OC(=O)c3ccccc32)cc(OC)c1OC (centres undefined)
inactive: [1] 29% | [2] 20.1% | [3] 60.2% | [4] 24.8% | [5] 18.4% | [6] 31.7% | [7] 30.5% | [8] 28.9% | [10] 25% | [11] 63.4% | [12] 64.6% | [13] 22.3% | [14] 34.1% | [15] 16.8% | [17] 94.2%
active: [9] -45.5% | [16] 5.91% | [18] -10%

Cc1cc(-c2ccccc2)on1
inactive: [1] 106% | [2] 99.4% | [3] 90.5% | [4] 92.9% | [5] 112% | [6] 97.9% | [7] 104% | [8] 95.2% | [9] 109% | [10] 111% | [11] 102% | [12] 105% | [13] 119% | [14] 103% | [15] 100% | [16] 88.8% | [17] 109% | [18] 105%

O=C1CCCN1C(O)CCN(Cc1ccccc1)Cc1ccc(Cl)cc1 (centres undefined)
inactive: [1] 103% | [2] 105% | [3] 95.5% | [4] 104% | [5] 105% | [6] 93.3% | [7] 103% | [8] 95.7% | [9] 124% | [10] 110% | [11] 109% | [12] 112% | [13] 123% | [14] 105% | [15] 94.2% | [16] 114% | [17] 106% | [18] 99.9%

Cc1ccc(C(=O)CC(=O)C(F)(F)C(F)(F)C(F)(F)F)s1
inactive: [1] 105% | [2] 103% | [3] 105% | [4] 96.9% | [5] 111% | [6] 121% | [7] 104% | [8] 97.2% | [9] 119% | [10] 104% | [11] 98.7% | [12] 92.1% | [13] 111% | [14] 101% | [15] 103% | [16] 98.7% | [17] 105% | [18] 103%

CCOC(=O)c1ccc2c(c1)nc(-c1ccc(Cl)cc1)n2-c1cc(C(C)(C)C)[nH]n1
inactive: [1] 44.5% | [2] 29.5% | [3] 64.1% | [4] 39.3% | [5] 23.1% | [6] 26.1% | [7] 39.9% | [8] 14.1% | [9] 34.7% | [10] 53.4% | [11] 33.5% | [12] 54.1% | [13] 21.4% | [14] 44.8% | [15] 16.9% | [16] 11.3% | [17] 73.2%
active: [18] 9.36%

COc1cccc(-c2nc3sccn3c2-c2ccnc(NCCN3CCCN(C)S3(=O)=O)n2)c1
inactive: [1] 104% | [2] 78.9% | [3] 91.4% | [4] 111% | [5] 69.5% | [6] 95.9% | [7] 91.7% | [8] 73.3% | [9] 45.8% | [10] 74.2% | [11] 39.6% | [12] 84.9% | [13] 74.6% | [14] 103% | [15] 96.8% | [16] 92.5% | [17] 84.7% | [18] 29.2%

CN1C(=O)N(C)C2C1NN=c1s/c(=C\c3ccc(Br)cc3)c(=O)n12 (centres undefined)
inactive: [1] 41.9% | [2] 59.8% | [3] 49.7% | [4] 32.4% | [5] 13.4% | [7] 38.8% | [8] 30.2% | [10] 17.2% | [19] 10.7% | [11] 67.7% | [12] 66.1% | [14] 39.4% | [15] 23.1% | [17] 46% | [18] 32.8%
active: [6] -14.6% | [13] 9.08% | [16] 7.53%

COc1cc(CN2CCC(N3CCCC3=O)c3ccccc32)cc(OC)c1OC (centres undefined)
inactive: [1] 63% | [2] 85.9% | [3] 87.9% | [4] 95.5% | [5] 89.4% | [6] 55.3% | [7] 80.7% | [8] 80.4% | [10] 108% | [19] 46% | [11] 71.9% | [12] 90.4% | [13] 112% | [14] 91.6% | [15] 79.3% | [16] 93.7% | [17] 72.2% | [18] 92.9%

COC(=O)c1ccc2c(c1)nc(-c1ccc(Cl)cc1)n2-c1cc(C(C)(C)C)[nH]n1
inactive: [1] 60.7% | [2] 94.3% | [3] 92.5% | [4] 116% | [5] 45.1% | [6] 38% | [7] 47.2% | [8] 46% | [10] 85.9% | [19] 34.3% | [11] 14.8% | [12] 92% | [13] 45.7% | [14] 68.5% | [15] 43.3% | [16] 60.4% | [17] 62.3% | [18] 33.8%

COc1ccc(-c2cnnn2-c2nonc2-n2cccc2)cc1
active: [1] 3.55% | [5] 7.52% | [6] -4.72% | [10] 9.22% | [13] -18.3% | [15] -17.2% | [16] -13.9% | [18] -2.06%
inactive: [2] 23.6% | [3] 49.6% | [4] 27.2% | [7] 26% | [8] 36.6% | [11] 47.8% | [12] 33.5% | [14] 35.1% | [17] 65.6%

COc1ccccc1CNCCCN1C(=O)c2ccc3c4c(ccc(c24)C1=O)C(=O)N(CCCCNCCCN)C3=O
active: [1] -41.7% | [3] 5.96% | [5] -38.5% | [6] -78.4% | [10] -72.6% | [11] -95.6% | [12] 9.1% | [13] -4.56% | [14] 2.12% | [16] -61.1% | [17] -95% | [18] -49.3%
inactive: [2] 62.6% | [4] 40.1% | [7] 33% | [8] 40% | [15] 54.8%

C[C@@H]1N=C(c2ccc3ccccc3c2)Nc2nc3ccccn3c2C1=O
inactive: [1] 46.1% | [2] 64.5% | [3] 73.2% | [4] 36.7% | [5] 15.2% | [6] 29.4% | [7] 39.5% | [8] 69.3% | [10] 73.3% | [19] 27.6% | [11] 42.3% | [12] 52.5% | [13] 49.9% | [14] 58% | [15] 14.9% | [16] 37.2% | [17] 40.9% | [18] 19.8%

Oc1ccccc1-c1nnc(COc2ccc(Cl)cc2Cl)o1
inactive: [1] 57% | [2] 66.2% | [3] 52.6% | [4] 40.6% | [5] 28.3% | [7] 54.5% | [8] 44.7% | [10] 48.1% | [19] 44.5% | [11] 68.3% | [12] 48.2% | [13] 63.5% | [15] 47.4% | [16] 52.1% | [17] 58.9% | [18] 42.5%
active: [6] 1.97% | [14] 8.59%

COc1cccc(-c2nc3sccn3c2-c2ccnc(NCCN3CCCNS3(=O)=O)n2)c1
inactive: [1] 99.4% | [2] 81.4% | [3] 95.6% | [4] 123% | [5] 68.8% | [6] 92.2% | [7] 99.2% | [8] 77.5% | [9] 51.5% | [10] 79.2% | [11] 24.2% | [12] 83.3% | [13] 76.7% | [14] 94.7% | [15] 106% | [16] 111% | [17] 65.4% | [18] 18%

CNC1=C([N+](=O)[O-])C(c2ccccc2O)C(C#N)=C(c2cccs2)O1 (centres undefined)
active: [6] 7.12%
inactive: [1] 99.1% | [2] 97.5% | [3] 98.6% | [4] 88% | [5] 105% | [7] 99.7% | [8] 93.2% | [10] 103% | [19] 63.8% | [11] 52.8% | [12] 93.8% | [13] 89.7% | [14] 96.3% | [15] 102% | [16] 95.6% | [17] 78.3% | [18] 93.4%

C=CCOC(=O)C1=C(C)NC2=C(C(=O)CC(C)(C)C2)C1c1ccc(OC)cc1 (centres undefined)
inactive: [1] 104% | [2] 98.4% | [3] 95.7% | [4] 90% | [5] 106% | [6] 82.8% | [7] 98.3% | [8] 97.8% | [10] 110% | [19] 90.4% | [11] 104% | [12] 92.8% | [13] 105% | [14] 94.1% | [15] 105% | [16] 108% | [17] 96.2% | [18] 96.8%
